{"source": "the supplement of paper PMC3484114", "note": "± gives the standard deviation."}
{"tested_on": "OVCAR-3-derived ovarian cancer stem-like cells (spheroids)", "assay": "cell growth relative to untreated control; higher = more growth (less inhibition)", "details": "2.29 µM; 96 h", "method_in_brief": "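OVCAR-3 spheroid-derived stem-like cells were trypsin-dissociated, seeded at 50,000 cells/mL in stem cell medium in ultra-low attachment 96-well plates and preincubated 24 h. Compounds were then added at 2.29 uM for 96 h at 37°C, 5% CO2, in 4 replicate wells. Viability was read as TOX8 resazurin fluorescence (ex 560/em 590 nm) after 4 h. Percent growth was calculated relative to untreated wells after blank subtraction and Grubbs outlier removal.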", "units": {"cell growth": "%"}}
{"smiles": "O=c1ncccn1C1OC(CO)C(O)C1F", "note": "(stereo unspecified)", "cell growth": "113 ± 22"}
{"smiles": "CC1(C)CC(Nc2ccc(Nc3ccccc3)cc2)CC(C)(C)N1", "cell growth": "72.4 ± 10"}
{"smiles": "CN(C)CCCN1c2ccccc2Sc2ccc3ccccc3c21", "cell growth": "117 ± 58"}
{"smiles": "COc1ccccc1[S+]([O-])Nc1ccccc1", "note": "(stereo unspecified)", "cell growth": "117 ± 25"}
{"smiles": "N#CC(=C1C=CC(=NO)C=C1)c1ccc(Cl)cc1", "cell growth": "91.1 ± 17"}
{"smiles": "O=C(CC(=O)c1ccccc1)CC(O)(c1ccccc1)c1ccccc1", "cell growth": "124 ± 18"}
